Source: PubChem BioAssay (NCI)
Compounds without any hit were thinned out: in the full panel of roughly 79,000, 15% have a hit. Unmarked numbers belong to inactive results. Activity calls are given as the source filed them. No stated cut-off is given here; in the data, active means growth inhibition above about 70%; inactive means the rest.

Experiments:
[1] = NCI Yeast Anticancer Drug Screen. Data for the rad50 strain (AID 155);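 further: 0% = growth of vehicle-only cultures of the same strain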; conditions: S. cerevisiae rad50 strain growth inhibition, stronger effect = higher value
Method in brief: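 Relative growth inhibition (compound vs vehicle) was measured in yeast with a defined repair-gene alteration.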

[2] = NCI Yeast Anticancer Drug Screen. Data for the mec2-1 strain (AID 157); conditions: S. cerevisiae mec2-1 strain, stronger effect = higher value
Method in brief: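 Using mec2-1 yeast: add compound, measure growth, express inhibition versus vehicle-treated cultures.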

[3] = NCI Yeast Anticancer Drug Screen. Data for the sgs1 mgt1 strain (AID 161);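 further: 0% = growth of cultures given vehicle only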; conditions: S. cerevisiae sgs1 mgt1 strain, stronger effect = higher value
Method in brief: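 Yeast cells carrying a defined DNA-repair defect were exposed to test compounds. Growth inhibition was measured relative to vehicle-treated controls.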

[4] = NCI Yeast Anticancer Drug Screen. Data for the cln2 rad14 strain (AID 165);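 further: 0% = growth equal to vehicle treated cultures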; conditions: S. cerevisiae cln2 rad14 strain, stronger effect = higher value
Method in brief: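 Yeast strain cln2 rad14, bearing defects in cell cycle control and DNA repair, serves as the test system; values reflect growth inhibition compared with vehicle.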

[5] = NCI Yeast Anticancer Drug Screen. Data for the bub3 strain (AID 167); conditions: S. cerevisiae bub3 mutant strain, stronger effect = higher value
Method in brief: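 Screening used yeast with an engineered genetic alteration affecting cell cycle control. Compound-exposed cultures were compared with vehicle cultures, and reduced growth was taken as inhibition.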

[6] = NCI Yeast Anticancer Drug Screen. Data for the mlh1 rad18 strain (AID 175); conditions: S. cerevisiae mlh1 rad18 strain growth inhibition, stronger effect = higher value
Method in brief: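 Steps: expose repair-defective yeast to compound; measure growth; express inhibition against vehicle-treated controls.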

[7] = at 5.0 µM (retest, dose inferred, filed as 0.5)
[8] = at 50.0 µM (retest, dose inferred, filed as 5.0)

Structure (SMILES)	growth inhibition [1, 7]	growth inhibition [1, 8]	growth inhibition ([1]; at 50.0 µM)	growth inhibition [2, 7]	growth inhibition [2, 8]	growth inhibition ([2]; at 50.0 µM)	growth inhibition [3, 7]	growth inhibition [3, 8]	growth inhibition ([3]; at 50.0 µM)	growth inhibition [4, 7]	growth inhibition [4, 8]	growth inhibition ([4]; at 50.0 µM)	growth inhibition [5, 7] [%]	growth inhibition [5, 8]	growth inhibition ([5]; at 50.0 µM)	growth inhibition [6, 7]	growth inhibition [6, 8]	growth inhibition ([6]; at 50.0 µM)
Clc1nnc(Cl)s1	3%	36%	29.1%	8%	54%	21.6%	2%	67%	19.4%	1%	9%	25.9%	5	72% (active)	23.9%	5%	53%	18.9%
CN(C)C(=S)/N=c1\ss/c(=N\C(=S)N(C)C)n1Cc1ccco1	-2%	2%	12.2%	-2%	0%	-10.7%	-2%	4%	-2.7%	-4%	3%	9.1%	0	-1%	-3.05%	-1%	2%	-3.15%
CCC(/C=C/c1ccccc1)=N\Nc1ccccc1	11%	89% (active)	47.7%	-10%	83% (active)	79% (active)	1%	91% (active)	34.1%	-27%	76% (active)	-12.3%	-15	90% (active)	87.3% (active)	-13%	95% (active)	74.4% (active)
Nc1c(Cl)[nH]c(C(F)(F)F)nc1=S	-2%	-7%	5.2%	-7%	-1%	-4.75%	-9%	-7%	-2.45%	-7%	4%	15.3%	-3	10%	-9.45%	0%	1%	23.3%
COc1cc(/C=C2/C(=O)N(C(=O)c3ccccc3O)N=C2C)cc(OC)c1OC	-14%	23%	64%	9%	35%	16.6%	-8%	28%	36.5%	-4%	26%	26.4%	12	80% (active)	77.1% (active)	20%	61%	39.2%
Cc1cc(=O)[nH]c2cc3oc4ccccc4c3cc12	30%	94% (active)	95.2% (active)	-5%	39%	32.4%	11%	40%	17.6%	9%	36%	68.1%	-13	45%	81% (active)	23%	80% (active)	78.9% (active)
O=S(O)CCCCCSSc1ccc(Cl)cc1	3%	81% (active)	98% (active)	9%	100% (active)	95.8% (active)	5%	97% (active)	98.8% (active)	-2%	97% (active)	98.2% (active)	25	99% (active)	99% (active)	8%	97% (active)	98.2% (active)
CN(C)C(=S)/N=c1\ss/c(=N\C(=S)N(C)C)n1-c1ccc(Cl)cc1	9%	9%	94.2% (active)	14%	-7%	92.1% (active)	7%	13%	95.7% (active)	5%	-10%	72.3% (active)	3	-2%	90% (active)	8%	29%	96.2% (active)
Nc1cn(C2OC(CC(c3ccccc3)(c3ccccc3)c3ccccc3)C(O)C2O)c(=O)[nH]c1=O (stereo not given)	99% (active)	99% (active)	39%	97% (active)	97% (active)	34.9%	99% (active)	99% (active)	42.1%	96% (active)	96% (active)	37.5%	66	66%	46.5%	97% (active)	97% (active)	34.6%
C=Nc1ccc2ccccc2c1Cc1c(O)ccc2ccccc12	7%	99% (active)	97.2% (active)	12%	99% (active)	97.2% (active)	8%	99% (active)	97.4% (active)	-8%	99% (active)	96.5% (active)	1	99% (active)	97.5% (active)	11%	99% (active)	96.7% (active)
